Test results as given in the supplement of paper PMC10849652.
Of roughly 8,800 targets only a part is listed; those with a hit were picked by preference. About 0.5% of all pairs of compound and target were hits.

Assays:
Assay in all cases: log2 fold change, soluble protein after heating vs DMSO (PISA); higher = thermal stabilisation; K562 lysate, 10 uM; active = over 0.2 and 3.5 SD of the protein, either way, in both replicates (recomputed)
ibrutinib = compound: C=CC(=O)N1CCC[C@@H](n2nc(-c3ccc(Oc4ccccc4)cc3)c3c(N)ncnc32)C1 [ibrutinib]
In short: (§1)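 Log-two fold change in thermal stability relative to solvent controls is reported from duplicates. For each sample, crude K562 extract from dounce-homogenised pellets in PBS pH 7.4 with 1 mM MgCl2, at 1 mg/mL protein, was treated with 10 μM compound for 30 min. Aliquots heated for 3 min across 48°C-58°C were pooled, brought to 0.5% NP-40 at 4°C and cleared at 21,000xg for 90 min. The supernatant was quantified by TMTpro 16plex LC-MS/MS with channel sums equalised.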

[1] = compound: CC(=O)c1cnc2ccc(-c3cc(Cl)c(O)c(Cl)c3)nc2c1N[C@H]1CC[C@H](CN(C)C)CC1
In short: as §1

ralimetinib = compound: CC(C)(C)Cn1c(N)nc2ccc(-c3[nH]c(C(C)(C)C)nc3-c3ccc(F)cc3)nc21 [ralimetinib]
In short: as §1

[2] = compound: CC(C)(O)CC(=O)NCCn1ccc2ncnc(Nc3ccc(Oc4cccc(C(F)(F)F)c4)c(Cl)c3)c21
In short: as §1

[3] = compound: CC(C)C1=C2N=C(C=C(N2N=C1)NCC3=CC=CC=C3)NCCCCCCN
In short: as §1

[4] = compound: CC1=C(C(CC(=O)N1)C2=CC=C(C=C2)C(F)(F)F)C(=O)NC3=C(C=C4C(=C3)C=NN4)F
In short: as §1

[5] = compound: CC1=C(C2=C(C=C1)C(=O)C3=CC=CC=C3N2CCCN)C
In short: as §1

[6] = compound: CC1=C(C=C(C=C1)NC(=O)C2=CC(=CC=C2)C(C)(C)C#N)NC3=CC4=C(C=C3)N=CN(C4=O)C
In short: as §1

[7] = compound: CC1=C(C=C(C=C1)NC(=O)C2=CC(=CC=C2)N(C)C)NC(=O)C3=CC=C(C=C3)O
In short: as §1

[8] = compound: CC1=CC=C(C=C1)SC2=C3C=C(SC3=CN=C2)C(=O)N
In short: as §1

Measured: log2 fold change

AMDHD2 isoform 3 (UniProt Q9Y303)
inactive: ibrutinib 0.032 | [1] 0.006 | ralimetinib -0.059 | [2] -0.025 | [3] -0.011 | [4] 0.009 | [5] 0.013 | [6] -0.015 | [7] -0.017 | [8] -0.017

ADAR isoform 4 (UniProt P55265)
UniProt P55265, sequence (P55265 whole entry, looked up): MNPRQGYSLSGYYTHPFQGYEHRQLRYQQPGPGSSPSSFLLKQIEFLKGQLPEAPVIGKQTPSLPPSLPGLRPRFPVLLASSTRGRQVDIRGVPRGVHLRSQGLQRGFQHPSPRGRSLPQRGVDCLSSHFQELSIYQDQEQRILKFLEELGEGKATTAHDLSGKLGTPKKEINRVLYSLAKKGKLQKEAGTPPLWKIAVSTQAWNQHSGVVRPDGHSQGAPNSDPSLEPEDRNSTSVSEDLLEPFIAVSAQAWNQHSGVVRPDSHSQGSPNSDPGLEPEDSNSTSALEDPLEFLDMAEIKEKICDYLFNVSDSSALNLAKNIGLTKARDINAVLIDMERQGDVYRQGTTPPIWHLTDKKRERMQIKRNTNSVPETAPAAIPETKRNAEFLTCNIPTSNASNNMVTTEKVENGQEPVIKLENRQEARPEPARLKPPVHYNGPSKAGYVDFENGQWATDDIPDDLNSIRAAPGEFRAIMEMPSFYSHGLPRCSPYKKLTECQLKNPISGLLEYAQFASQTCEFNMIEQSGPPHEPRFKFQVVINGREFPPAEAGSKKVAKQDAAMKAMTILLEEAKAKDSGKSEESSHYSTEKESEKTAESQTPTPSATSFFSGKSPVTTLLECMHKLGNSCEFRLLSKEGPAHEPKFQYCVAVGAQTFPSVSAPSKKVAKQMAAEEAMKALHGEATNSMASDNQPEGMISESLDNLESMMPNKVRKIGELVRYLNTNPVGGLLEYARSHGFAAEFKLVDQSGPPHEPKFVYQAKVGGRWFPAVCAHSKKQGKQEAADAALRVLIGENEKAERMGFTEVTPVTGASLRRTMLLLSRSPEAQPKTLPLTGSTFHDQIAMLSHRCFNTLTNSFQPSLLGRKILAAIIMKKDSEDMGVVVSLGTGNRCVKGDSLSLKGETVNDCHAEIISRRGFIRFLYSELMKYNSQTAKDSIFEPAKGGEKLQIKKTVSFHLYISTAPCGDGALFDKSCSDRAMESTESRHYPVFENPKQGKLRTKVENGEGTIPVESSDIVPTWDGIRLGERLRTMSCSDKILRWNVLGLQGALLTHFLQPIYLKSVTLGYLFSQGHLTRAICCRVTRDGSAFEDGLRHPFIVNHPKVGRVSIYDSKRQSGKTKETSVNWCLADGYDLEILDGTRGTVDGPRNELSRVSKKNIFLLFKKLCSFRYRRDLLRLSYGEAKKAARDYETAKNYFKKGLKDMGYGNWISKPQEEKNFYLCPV
inactive: ibrutinib 0.152 | [1] -0.025 | ralimetinib 0.029 | [2] -0.019 | [3] -0.03 | [4] 0.018 | [5] 0.016 | [6] -0.002 | [7] 0.015 | [8] -0.021

AIP (UniProt O00170)
inactive: ibrutinib 0.019 | [1] -0.004 | ralimetinib -0.022 | [2] -0.003 | [3] -0.012 | [4] -0.011 | [5] -0.017 | [6] 0.011 | [7] 0 | [8] -0.023

ABHD17A isoform 2 (UniProt Q96GS6)
inactive: ibrutinib -0.03 | [1] 0.011 | ralimetinib 0.039 | [2] -0.035 | [3] 0.032 | [4] -0.042 | [5] -0.065 | [6] -0.023 | [7] -0.097 | [8] -0.098

ARGLU1 (UniProt Q9NWB6)
UniProt Q9NWB6, sequence (Q9NWB6 whole entry, looked up): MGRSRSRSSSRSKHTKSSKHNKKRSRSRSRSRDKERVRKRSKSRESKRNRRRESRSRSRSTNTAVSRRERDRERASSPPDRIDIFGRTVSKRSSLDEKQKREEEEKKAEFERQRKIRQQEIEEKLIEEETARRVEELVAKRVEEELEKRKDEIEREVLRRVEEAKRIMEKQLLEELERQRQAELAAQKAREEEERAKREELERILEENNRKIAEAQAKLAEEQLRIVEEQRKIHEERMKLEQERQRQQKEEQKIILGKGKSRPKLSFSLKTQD
inactive: ibrutinib 0.027 | [1] -0.034 | ralimetinib -0.027 | [2] 0.015 | [3] 0.005 | [4] -0.008 | [5] 0.026 | [6] -0.027 | [7] -0.022 | [8] 0.019

AARS2 (UniProt Q5JTZ9)
inactive: ibrutinib 0 | [1] -0.052 | ralimetinib 0.025 | [2] -0.018 | [3] 0.029 | [4] 0.009 | [5] 0.02 | [6] -0.006 | [7] 0.035 | [8] -0.03

ALDH18A1 (UniProt P54886)
inactive: ibrutinib 0.006 | [1] 0.007 | ralimetinib 0.021 | [2] -0.015 | [3] -0.001 | [4] -0.02 | [5] 0.001 | [6] 0.022 | [7] 0.016 | [8] -0.018

APAF1 (UniProt O14727)
inactive: ibrutinib 0.027 | [1] 0.063 | ralimetinib 0.031 | [2] -0.04 | [3] 0.009 | [4] 0.008 | [5] -0.005 | [6] 0.003 | [7] 0.002 | [8] 0.022

AKR1B1 (UniProt P15121)
inactive: ibrutinib 0.023 | [1] -0.015 | ralimetinib 0.031 | [2] -0.029 | [3] -0.033 | [4] -0.013 | [5] 0.091 | [6] -0.038 | [7] 0.028 | [8] 0.004

ARFGAP1 (UniProt Q8N6T3)
inactive: ibrutinib -0.118 | [1] 0.06 | ralimetinib -0.018 | [2] -0.203 | [3] 0.019 | [4] 0.408 | [5] 0.136 | [6] -0.062 | [7] 0.061 | [8] -0.045

ARHGAP25 isoform 4 (UniProt P42331)
inactive: ibrutinib 0.016 | [1] 0.036 | ralimetinib 0.026 | [2] -0.003 | [3] -0.026 | [4] 0.064 | [5] -0.014 | [6] 0.117 | [7] 0.059 | [8] -0.006

ABHD11 (UniProt Q8NFV4)
UniProt Q8NFV4, sequence (Q8NFV4 whole entry, looked up): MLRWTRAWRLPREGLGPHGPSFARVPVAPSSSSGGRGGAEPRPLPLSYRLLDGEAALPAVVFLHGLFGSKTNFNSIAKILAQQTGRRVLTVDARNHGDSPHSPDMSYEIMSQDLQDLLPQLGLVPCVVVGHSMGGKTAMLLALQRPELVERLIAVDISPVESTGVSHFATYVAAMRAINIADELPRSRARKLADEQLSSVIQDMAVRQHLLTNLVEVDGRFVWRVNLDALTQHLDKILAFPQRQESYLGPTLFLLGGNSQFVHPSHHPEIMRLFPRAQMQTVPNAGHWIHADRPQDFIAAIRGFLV
inactive: ibrutinib -0.012 | [1] 0.057 | ralimetinib -0.04 | [2] -0.048 | [3] -0.2 | [4] 0.018 | [5] -0.241 | [6] -0.013 | [7] 0 | [8] -0.017

ANXA2 isoform 2 (UniProt P07355)
inactive: ibrutinib -0.013 | [1] 0.012 | ralimetinib -0.009 | [2] 0.033 | [3] -0.01 | [4] 0.006 | [5] 0.048 | [6] -0.024 | [7] -0.01 | [8] 0.013

ACOX1 isoform 2 (UniProt Q15067)
inactive: ibrutinib 0.036 | [1] 0.052 | ralimetinib 0.098 | [2] -0.044 | [3] -0.013 | [4] -0.016 | [5] -0.043 | [6] 0.001 | [7] -0.026 | [8] -0.024

ANKRD27 (UniProt Q96NW4)
inactive: ibrutinib 0.016 | [1] -0.003 | ralimetinib -0.028 | [2] -0.009 | [3] 0.032 | [4] 0.033 | [5] -0.014 | [6] 0.089 | [7] 0.013 | [8] -0.102

ALDH1B1 (UniProt P30837)
inactive: ibrutinib 0.008 | [1] 0.086 | ralimetinib 0.019 | [2] 0.02 | [3] 0.056 | [4] -0.024 | [5] -0.005 | [6] -0.018 | [7] -0.014 | [8] -0.018

AK1 (UniProt P00568)
UniProt P00568, sequence (P00568 whole entry, looked up): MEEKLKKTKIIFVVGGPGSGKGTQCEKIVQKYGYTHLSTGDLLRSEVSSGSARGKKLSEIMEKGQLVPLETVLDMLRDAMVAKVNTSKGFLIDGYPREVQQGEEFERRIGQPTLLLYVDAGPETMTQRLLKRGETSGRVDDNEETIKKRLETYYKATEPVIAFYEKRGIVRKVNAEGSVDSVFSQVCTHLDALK
inactive: ibrutinib -0.001 | [1] 0.006 | ralimetinib 0.006 | [2] -0.021 | [3] -0.029 | [4] -0.008 | [5] 0.043 | [6] -0.024 | [7] -0.002 | [8] 0.009

ABCF3 (UniProt Q9NUQ8)
inactive: ibrutinib 0.008 | [1] 0.035 | ralimetinib 0.067 | [2] 0.046 | [3] -0.013 | [4] 0.009 | [5] -0.012 | [6] -0.02 | [7] 0.018 | [8] 0.001

ARL15 (UniProt Q9NXU5)
UniProt Q9NXU5, sequence (Q9NXU5 whole entry, looked up): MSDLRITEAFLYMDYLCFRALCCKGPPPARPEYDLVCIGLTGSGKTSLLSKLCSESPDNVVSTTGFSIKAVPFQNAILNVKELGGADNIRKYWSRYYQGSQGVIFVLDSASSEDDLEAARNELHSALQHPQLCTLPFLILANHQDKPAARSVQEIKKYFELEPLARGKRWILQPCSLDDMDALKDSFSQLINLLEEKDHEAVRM
inactive: ibrutinib -0.015 | [1] 0.048 | ralimetinib -0.012 | [2] -0.05 | [3] 0.015 | [4] 0.005 | [5] 0.005 | [6] 0.001 | [7] 0.033 | [8] -0.005

ALDH6A1 (UniProt Q02252)
inactive: ibrutinib 0.128 | [1] -0.006 | ralimetinib -0.064 | [2] -0.043 | [3] 0.008 | [4] -0.088 | [5] -0.191 | [6] 0.025 | [7] -0.066 | [8] -0.02

ALG3 (UniProt Q92685)
inactive: ibrutinib -0.163 | [1] 0.03 | ralimetinib -0.007 | [2] -0.032 | [3] -0.278 | [5] 0.014 | [6] -0.024 | [7] 0.042 | [8] 0.03

ABI1 isoform 6 (UniProt Q8IZP0)
inactive: [1] -0.034 | [8] -0.028

ALG13 isoform 2 (UniProt Q9NP73)
inactive: [4] 0.03

ACVR1 (UniProt Q04771)
UniProt Q04771, sequence (Q04771 whole entry, looked up): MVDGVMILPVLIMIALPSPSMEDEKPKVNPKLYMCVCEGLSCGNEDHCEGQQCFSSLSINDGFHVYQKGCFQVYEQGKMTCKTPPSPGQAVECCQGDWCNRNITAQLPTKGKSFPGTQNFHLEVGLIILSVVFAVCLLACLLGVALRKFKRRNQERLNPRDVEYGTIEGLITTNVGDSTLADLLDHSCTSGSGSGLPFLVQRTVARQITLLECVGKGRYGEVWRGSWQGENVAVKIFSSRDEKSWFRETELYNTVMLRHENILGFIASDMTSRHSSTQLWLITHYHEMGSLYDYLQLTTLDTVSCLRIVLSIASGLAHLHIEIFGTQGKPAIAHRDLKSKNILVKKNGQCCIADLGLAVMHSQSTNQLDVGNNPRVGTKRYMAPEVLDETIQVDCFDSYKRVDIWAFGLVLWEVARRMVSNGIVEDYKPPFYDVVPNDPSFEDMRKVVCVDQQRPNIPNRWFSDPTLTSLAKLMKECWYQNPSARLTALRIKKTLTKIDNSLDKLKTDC
inactive: ibrutinib -0.047 | [4] -0.152 | [5] -0.02

ABHD13 (UniProt Q7L211)
inactive: ibrutinib 0.041 | [1] -0.017 | [4] -0.028 | [5] 0.196 | [6] 0.03 | [8] 0.003

AIMP2 isoform 2 (UniProt Q13155)
UniProt Q13155, sequence (Q13155 whole entry, looked up): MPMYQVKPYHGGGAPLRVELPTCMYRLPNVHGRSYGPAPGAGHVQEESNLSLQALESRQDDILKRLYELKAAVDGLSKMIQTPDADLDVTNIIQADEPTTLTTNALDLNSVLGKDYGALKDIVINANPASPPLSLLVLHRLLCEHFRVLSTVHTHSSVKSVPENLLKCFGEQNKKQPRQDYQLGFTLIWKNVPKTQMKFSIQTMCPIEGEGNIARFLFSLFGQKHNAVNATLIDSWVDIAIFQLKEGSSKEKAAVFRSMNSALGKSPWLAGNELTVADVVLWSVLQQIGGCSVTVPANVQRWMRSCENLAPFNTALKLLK
inactive: ibrutinib -0.28 | [1] 0.064 | ralimetinib 0.061 | [2] -0.036 | [6] 0.089 | [7] 0.023 | [8] 0

ALKBH1 (UniProt Q13686)
UniProt Q13686, sequence (Q13686 whole entry, looked up): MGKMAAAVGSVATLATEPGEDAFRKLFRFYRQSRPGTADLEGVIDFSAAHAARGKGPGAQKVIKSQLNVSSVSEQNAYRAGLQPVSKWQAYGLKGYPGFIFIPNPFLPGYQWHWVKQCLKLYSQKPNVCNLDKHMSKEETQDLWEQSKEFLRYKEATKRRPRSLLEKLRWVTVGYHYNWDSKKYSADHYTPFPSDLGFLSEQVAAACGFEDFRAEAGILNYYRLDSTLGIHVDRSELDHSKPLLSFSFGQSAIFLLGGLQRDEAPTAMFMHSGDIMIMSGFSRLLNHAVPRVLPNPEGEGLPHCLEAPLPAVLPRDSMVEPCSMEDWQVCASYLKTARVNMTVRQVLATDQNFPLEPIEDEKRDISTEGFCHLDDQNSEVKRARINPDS
inactive: ralimetinib 0.095 | [2] -0.1 | [3] 0.008 | [4] -0.003 | [5] -0.102 | [7] 0.093

ARL13B (UniProt Q3SXY8)
inactive: ibrutinib -0.001 | [1] -0.033 | ralimetinib 0.058 | [2] -0.032 | [3] 0.081 | [5] -0.002 | [6] 0.047 | [7] -0.068 | [8] 0.077

ARMCX5 (UniProt Q6P1M9)
UniProt Q6P1M9, sequence (Q6P1M9 whole entry, looked up): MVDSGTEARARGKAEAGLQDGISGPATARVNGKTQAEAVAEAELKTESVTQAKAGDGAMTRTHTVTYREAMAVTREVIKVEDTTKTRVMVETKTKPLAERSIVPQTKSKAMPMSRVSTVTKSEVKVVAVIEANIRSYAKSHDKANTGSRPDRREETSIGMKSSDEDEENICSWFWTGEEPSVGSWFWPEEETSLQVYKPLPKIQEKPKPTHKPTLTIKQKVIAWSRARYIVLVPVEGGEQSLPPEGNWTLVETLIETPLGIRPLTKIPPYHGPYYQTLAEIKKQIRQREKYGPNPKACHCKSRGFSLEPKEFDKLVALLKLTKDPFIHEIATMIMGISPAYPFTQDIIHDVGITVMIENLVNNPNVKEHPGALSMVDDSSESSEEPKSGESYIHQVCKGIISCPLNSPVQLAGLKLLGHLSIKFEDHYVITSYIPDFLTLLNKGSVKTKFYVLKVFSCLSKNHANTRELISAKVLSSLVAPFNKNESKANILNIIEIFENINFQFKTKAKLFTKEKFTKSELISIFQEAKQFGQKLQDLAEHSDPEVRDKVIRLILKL
inactive: ibrutinib 0.04 | [1] -0.018 | ralimetinib 0.012 | [2] 0.013 | [3] -0.004 | [4] -0.047 | [5] 0.053 | [7] -0.049 | [8] -0.093

ADD1 isoform 4 (UniProt P35611)
inactive: ibrutinib 0.214 | [1] 0.003 | ralimetinib -0.104 | [2] -0.356 | [3] 0.056 | [5] 0.004 | [7] 0.017 | [8] -0.341

ANKRD44 isoform 2 (UniProt Q8N8A2)
UniProt Q8N8A2, sequence (Q8N8A2 whole entry, looked up): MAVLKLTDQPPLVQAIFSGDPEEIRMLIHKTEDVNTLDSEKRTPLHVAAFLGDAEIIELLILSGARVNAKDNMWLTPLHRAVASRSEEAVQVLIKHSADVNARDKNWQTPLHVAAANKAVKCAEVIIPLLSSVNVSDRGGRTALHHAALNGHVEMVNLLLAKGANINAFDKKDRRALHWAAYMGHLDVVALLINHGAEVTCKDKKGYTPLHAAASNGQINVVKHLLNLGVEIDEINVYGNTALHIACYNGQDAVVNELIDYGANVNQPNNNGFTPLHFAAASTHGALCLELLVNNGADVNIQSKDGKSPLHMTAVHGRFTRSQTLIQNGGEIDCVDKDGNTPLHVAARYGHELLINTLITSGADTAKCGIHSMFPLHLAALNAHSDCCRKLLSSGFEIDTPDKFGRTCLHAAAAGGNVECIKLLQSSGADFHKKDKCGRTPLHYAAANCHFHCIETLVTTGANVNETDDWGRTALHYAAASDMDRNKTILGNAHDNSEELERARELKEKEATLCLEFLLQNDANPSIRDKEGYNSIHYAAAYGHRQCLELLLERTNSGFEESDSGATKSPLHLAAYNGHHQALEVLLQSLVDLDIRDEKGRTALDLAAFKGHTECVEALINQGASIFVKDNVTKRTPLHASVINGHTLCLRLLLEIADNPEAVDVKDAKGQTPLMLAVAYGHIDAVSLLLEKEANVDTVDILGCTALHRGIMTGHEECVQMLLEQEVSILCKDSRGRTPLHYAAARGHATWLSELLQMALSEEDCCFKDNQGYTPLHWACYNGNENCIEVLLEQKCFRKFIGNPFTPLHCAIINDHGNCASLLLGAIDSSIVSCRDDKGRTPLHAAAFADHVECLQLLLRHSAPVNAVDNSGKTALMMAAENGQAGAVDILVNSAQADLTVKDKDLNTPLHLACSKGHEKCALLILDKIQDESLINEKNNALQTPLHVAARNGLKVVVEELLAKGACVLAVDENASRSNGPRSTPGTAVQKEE
inactive: ibrutinib -0.131 | [1] 0.067 | [3] -0.026 | [4] 0.075 | [8] -0.029

AP3D1 isoform 2 (UniProt O14617)
inactive: [1] -0.085 | [3] 0.09 | [4] 0.127 | [8] 0.053

ACTG1 (UniProt K7EM38)
inactive: [1] -0.044 | [8] 0.152
